Reference: PubChem BioAssay (NCI)
This is part of a sample that, as a whole, favours compounds with a hit. Of some 83,000 tested, about 20% had one in any assay.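 Results are percent growth after 48 hours of single-concentration exposure. 100 means growth as in untreated cells, lower positive values show inhibition; negative values down to -100 show cell death.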 A number with no mark means an inactive call. Activity calls are given as the source filed them. How the source made its calls: active means growth percent below 10; inactive means the rest.

Each compound was assayed on SR leukemia (assay: NCI-60 one-dose screen, 48 h (100 = growth as untreated, 0 = no growth, -100 = all killed)). Conditions: 10 µM unless noted.

| Structure (SMILES) | growth |
| --- | --- |
| Cc1ccc(C(=O)Nc2ccc(-n3ccnc3)c(C(F)(F)F)c2)cc1C#Cc1cnc2cccnn12 | 13.8% |
| N/C(=N\c1nc2ccccc2s1)NC(=O)Nc1ccccc1F | 20.8% |
| Cc1nc2sccn2c1-c1nnc(SCC(C)C)o1 | 44.8% |
| O=[N+]([O-])c1cccc(-c2nnc3c(/C=C/c4ccc(F)cc4)nc4ccccc4n23)c1 | 85.2% |
| C=CC(=O)N1CCN(c2ccc3nc4c(nc3c2C(F)(F)F)C(=O)c2ncccc2C4=O)CC1 | 33.2% |
| CN1CCN(CCS(=O)(=O)Nc2cc(-c3ccc4ncnc(Nc5ccc(F)c(Cl)c5)c4c3)cnc2Cl)CC1 | -45.4% (active) |
| COc1ccc(N=Nc2c(N)nn3c(-c4ccc(F)cc4)ccnc23)cc1 | 3.18% (active) |
| O=C(N/N=C/c1c[nH]c2ccccc12)Nc1ccc(F)c(Cl)c1 | 19.3% |
| N#CCc1nnc(NC(=O)c2ccc(-n3c(=O)[nH]c4ccccc4c3=O)cc2)s1 | 93.4% |
| CCOc1ccc(-c2cc(-c3cc(C(C)C)c(O)cc3C)nn2-c2ccc(S(N)(=O)=O)cc2)cc1 | 5.54% (active) |
| CN1CCN(c2ccc3c4c(cccc24)C(=O)N(c2cccc(-c4nn(-c5ccccc5)cc4-c4nc5ccccc5s4)c2)C3=O)CC1 | -25% (active) |
| O=C(Cn1c(-c2ccccc2)nc2ccccc21)N=Nc1c(O)[nH]c2ccc(Cl)cc12 | -14.7% (active) |
| CCc1ccc(SC2c3cc(OC)ccc3Oc3nc(N)c(C#N)c(N)c32)cc1 (stereo not drawn) | -62% (active) |
| CN(C)C(=O)c1cc(-c2ccc3ncnc(N4CCc5cc(F)c(Cl)cc54)c3c2)cnc1N | -57% (active) |
| CN1C(=O)C2(C(C#N)=C(c3ccc(Cl)cc3)Nc3c2c(-c2ccccc2)nn3-c2ccccc2)c2ccccc21 (stereo not drawn) | 29.6% |
| Cc1ccc2c(c1)/C(=C/C(=O)c1cc3ccccc3oc1=O)C(=O)N2 | 6.51% (active) |
| N#CC1=C(c2cccs2)Nc2c(c(-c3ccccc3)nn2-c2ccccc2)C12C(=O)Nc1ccc(Cl)cc12 (stereo not drawn) | 12.6% |
| O=C(NC(=S)N1CCN(c2ncnc3c2cnn3-c2ccccc2)CC1)c1ccc(Br)cc1 | 14.1% |
| Nc1nnc(-c2cncc(Br)c2)c(-c2c[nH]c3ccc(Cl)cc23)n1 | 54.1% |

| Structure (SMILES) | growth |
| --- | --- |
| COc1ccc(C2=NN(C(=O)[C@H]3[C@@H](c4ccco4)c4sc(=O)[nH]c4S[C@@H]3C)C(c3ccc4ccccc4c3)C2)cc1 (stereo partly drawn) | 24.8% |
| CCOc1ccc2[nH]c(=O)c(C(c3nnnn3CC3CCCO3)N3CCN(Cc4ccccc4)CC3)cc2c1 (stereo not drawn) | 111% |
| FC(F)(F)c1cc2c(Cl)ncnc2n1CCC1CCOCC1 | -64.3% (active) |
| COc1cc(/C=C/C(=O)c2cnn(-c3cc(=O)[nH]c4ccc(C)cc34)c2C)cc(OC)c1OC | -8.63% (active) |
| O=C(N/N=C/c1c[nH]c2ccccc12)Nc1ccccc1Cl | 5.61% (active) |
| Nc1nn2c(-c3cc4ccccc4oc3=O)ccnc2c1N=Nc1ccccc1 | 59.1% |
| Cc1ccc(C(=O)Nc2cc(-c3ccncc3)cc(C(F)(F)F)c2)cc1C#Cc1cnc2cccnn12 | -11.9% (active) |
| COc1ccc(C(=O)/C=C/c2ccc3c(c2)OCCO3)cc1S(N)(=O)=O | 17.6% |
| FC(F)(F)c1cc2c(Cl)ncnc2n1CCN1CCCCC1 | -50.9% (active) |
| COc1ccc2[nH]cc(-c3cc4nc(-c5cn(C)c6ncccc56)cc(N)n4n3)c2c1 | -9.65% (active) |
| Nc1nc(-c2ccccc2)c(N=Nc2ccc(Cl)cc2Cl)s1 | -33.6% (active) |
| COc1ccc(NC(=O)Cn2c(/C=C/c3ccc([N+](=O)[O-])cc3)nc3ccccc3c2=O)cc1 | 88.9% |
| C[C@@H]1[C@H]2C[C@@H](C[C@H]1NCc1nc3ccccc3n1C1CCCCCC1)C2(C)C | 15.4% |
| COc1ccc(NC(=O)Cn2c(/C=C/c3cccc(Br)c3)nc3ccccc3c2=O)cc1 | 78.3% |
| Cc1ccc(-c2cc(C(=O)N=Nc3c(O)[nH]c4ccc(F)cc34)c3ccccc3n2)cc1 | 56.8% |
| CCOC(=O)c1ccc(NC(=S)NC(=O)c2ccc(NC(=O)C(C)C)cc2OC)cc1 | 0.956% (active) |
| CCCSc1nnc(-c2c(C)nc3sccn23)o1 | 120% |
| Cc1ccc(N=Nc2c(N)nn3c(-c4cc5ccccc5oc4=O)ccnc23)cc1 | 75.7% |
| O=C(N/N=C/c1ccc(Cl)o1)c1[nH]c2ccc(Br)cc2c1-c1ccccc1 | 7.2% (active) |
